Source: PubChem (National Center for Advancing Translational Sciences (NCATS))
This is a sample that favours compounds with a hit; in the whole collection about 5.7% have one here.
IL1B secr inh = blocks inflammasome-driven IL-1 beta release | THP-1 LPS/ATP IL-1B secretion, AlphaLISA, 16 h; active compounds read low | AID 743279 | activity change, % at 57.5 µM | actives 4.7% (n = 360,000); in the data active means activity change below about -50%; inconclusive means mostly about -30% to -49%; further: on the % scale 0 is the no-effect control and ±100 the full control effect
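Secreted IL-1B measured by AlphaLISA bead assay after 16 h compound exposure of THP-1 cells; compounds (final up to 57.5 uM) added 1 h before LPS (250 ng/mL) and ATP (1.25 mM) stimulation; lower signal means less secretion.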
HepG2 tox = HepG2 cytotoxicity, counter-screen for TGF-b inhibitors; HepG2 CAGA-GFP viability, ATP luminescence, 18 h; Potency, µM (highest dose often 46.1 µM), for the others: at the top dose activity change, negative = cytotoxicity, hits mostly cytotoxic; actives 0.76% (n = 410,000); AID 588856; further: potency means the concentration at half of the fitted maximal effect
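CellTiter-Glo luminescence gave cytotoxicity after 18 hours at 37 degrees C. The cells were HepG2 CAGA-GFP in 1% FBS DMEM, stimulated with 500 pg/mL TGF-beta after compound addition. %Activity was normalised to no-cell wells (complete cell-killing) and DMSO (no toxicity), and curves were fitted and classified.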
TGFb inhibitor = inhibitors of TGF-b signaling; HepG2 CAGA-GFP TGF-b/SMAD3 reporter, GFP fluorescence, 18 h; TGF-beta stimulated, 500 pg/mL final; Potency, µM (series often up to 46.1 µM), for inactives: at the highest dose activity, negative = inhibition, most hits filed as inhibitors; actives 1.2% (n = 410,000); further: potency means the concentration at half of the fitted maximal effect; on the % scale 0 is the no-effect control and ±100 the full control effect; nearly all actives have a fitted effect of over 65% in size
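HEPG2 CAGA-GFP reporter cells (1000/well, DMEM with 1% FBS) received compounds, then recombinant TGF-beta at 500 pg/mL final for 18 hours at 37 degrees C. Per-cell GFP summed per well was normalised to unstimulated and stimulated DMSO controls before curve fitting.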
ATXN2 expr inh = ATXN2 expression inhibition | HEK-293 ATXN2-luciferase reporter, luminescence, 24 h | Potency, µM (top dose mostly 57 µM), for inactives: top-dose activity change, negative = inhibition, most hits filed as inhibitors | actives 0.72% (n = 360,000) | AID 1745845; further: potency means the concentration at half of the fitted maximal effect; on the % scale 0 is the no-effect control and ±100 the full control effect; nearly all actives have a fitted effect of over 55% in size
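qHTS (up to 57 uM final) was run with 24 h compound exposure of reporter cells at 37 °C. Each well was multiplexed: SteadyGlo luminescence measured ATXN2-luciferase expression after a fluorogenic Gly-Phe-AFC viability readout (25 uM final).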
ATXN viability = cell viability loss in ATXN counter-screen | Potency, µM (titrated, usually from 56.7 µM), hits mostly cytotoxic | AID 651635 | actives 0.49% (n = 400,000) | S2 cells (HEK-293 line with an ATXN2-luciferase reporter) viability, CellTiter-Fluor protease fluorescence, 24 h; further: potency means the concentration at half of the fitted maximal effect; nearly all actives have a fitted effect of over 40% in size
* = called active by the depositor. Unless noted, the call rests on the fitted dose curve; in most records, active means well fitted curve in the direction sought with a large enough effect; inconclusive means small, poorly fitted or top-dose-only effect, or another doubt; inactive means no such curve, though single readings can be large; an effect the other way counts as inactive or inconclusive.

CCCN1CCCc2cc(CN(CCCN3CCOCC3)C(=O)Nc3ccc(CC)cc3)ccc21 was read as HepG2 tox -69%, TGFb inhibitor inconclusive, ATXN2 expr inh inconclusive and ATXN viability inconclusive.
For CCS(=O)(=O)Nc1ccc(-c2nnc(SCC(=O)OC)o2)cc1 the results were IL1B secr inh -85*, HepG2 tox 5%, TGFb inhibitor 11%, ATXN2 expr inh -4% and ATXN viability inactive.
Cc1ccc2c(c1C)-c1c(ccc(C)c1C)C(=O)C2=O was read as IL1B secr inh -85*, HepG2 tox 4µM*, TGFb inhibitor 2.5µM*, ATXN2 expr inh inconclusive and ATXN viability inconclusive.
`CCOC(=O)c1c(NC(C)=O)sc2c1CCC(C=NCCCN(CC)CC)=C2Sc1ccccc1` gave IL1B secr inh -97*, HepG2 tox -13%, TGFb inhibitor 1% and ATXN2 expr inh inconclusive.
For COC(=O)c1ccc(Cn2cc(Cl)cn2)cc1 the results were IL1B secr inh inconclusive, HepG2 tox -17%, TGFb inhibitor -8%, ATXN2 expr inh -15% and ATXN viability inactive.
Cc1ccc(NS(=O)(=O)c2ccc3c(c2)n(C)c(=O)n3C)c(C)c1 was read as IL1B secr inh -54*, HepG2 tox 5%, TGFb inhibitor -11%, ATXN2 expr inh 4% and ATXN viability inactive.
For CCC(C)(C)c1ccc(CC(C)CN2C[C@@H](C)O[C@@H](C)C2)cc1 (stereo partly specified) the results were ATXN2 expr inh inconclusive and ATXN viability inactive.
For COc1ccc(S(=O)(=O)N2CCN(c3ccccn3)CC2)c(OC)c1 the results were IL1B secr inh 21, HepG2 tox -2%, TGFb inhibitor 0% and ATXN viability inactive.
Screening Cc1ccc(S(=O)(=O)N(C(=O)c2ccncc2)c2ccc(OC(=O)c3ccncc3)c3ccccc23)cc1 returned IL1B secr inh -79*, HepG2 tox -22%, TGFb inhibitor 0%, ATXN2 expr inh 19µM* and ATXN viability inconclusive.
`CN1CCN(c2ccc(NC(=O)c3ccc(-c4cccc([N+](=O)[O-])c4)o3)cc2)CC1` gave IL1B secr inh -55*, HepG2 tox -26%, TGFb inhibitor 0%, ATXN2 expr inh -20% and ATXN viability inactive.
`CC1(Cc2ccccc2OC(F)(F)F)C(=O)Nc2c(Cl)ccc(Cl)c21` (stereo unspecified) gave IL1B secr inh 22, HepG2 tox -94%, TGFb inhibitor 14µM*, ATXN2 expr inh 0% and ATXN viability inconclusive.
For CCc1nnc(N/N=C/c2cc(Br)c(O)cc2O)n1N the results were IL1B secr inh 43, HepG2 tox 10µM*, TGFb inhibitor 7.9µM*, ATXN2 expr inh -31% and ATXN viability inactive.
Screening O=C(/C=C/c1ccccc1)c1ccc2c3c(cccc13)CC2 returned IL1B secr inh -99*, HepG2 tox -33%, TGFb inhibitor -9%, ATXN2 expr inh -8% and ATXN viability inactive.
COc1ccc(OC)c(CNC(=O)CSc2c3c(nc4cc(Cl)ccc24)CCCC3)c1 was read as HepG2 tox -33% and TGFb inhibitor inconclusive.
Screening N#C/C(=C\c1c(N(Cc2ccccc2)Cc2ccccc2)nc2ccccn2c1=O)C(N)=O returned IL1B secr inh inconclusive, HepG2 tox -14%, TGFb inhibitor 0%, ATXN2 expr inh 0% and ATXN viability inconclusive.
Screening COCc1c(C(=O)NC2CCCCCC2)cnn1-c1nccc(-c2cc(C)sc2C)n1 returned ATXN viability inactive.
OC[C@@H]1CN(Cc2ccc3c(c2)OCO3)C[C@H](n2cnc3c(NC4CCCC4)ncnc32)O1 was read as IL1B secr inh -72*, HepG2 tox -3%, TGFb inhibitor 13%, ATXN2 expr inh -3% and ATXN viability inactive.
COc1cc(C(=O)NNC(=O)/C=C/c2ccccc2)cc(OC)c1OC was read as IL1B secr inh -74*, HepG2 tox -9%, TGFb inhibitor 6%, ATXN2 expr inh 12% and ATXN viability inactive.
For CC(=O)C1=C(C)OC(N)=C(C#N)C1c1cccc([N+](=O)[O-])c1 (stereo unspecified) the results were IL1B secr inh 5, HepG2 tox -1%, TGFb inhibitor 4%, ATXN2 expr inh -16% and ATXN viability inactive.
COc1ccc(C(=O)C[n+]2cccc3cccc(O)c32)cc1 was read as HepG2 tox 10% and TGFb inhibitor 22%.
For CO[C@H]1[C@H](NC(=O)c2ccco2)c2ccccc2C12CCN(Cc1cnc(N(C)C)s1)CC2 the results were ATXN viability inactive.
COc1cc(-c2csc(NC3CCCCC3)n2)cc(OC)c1OC was read as IL1B secr inh -80*, HepG2 tox 0%, TGFb inhibitor -4%, ATXN2 expr inh 7% and ATXN viability inactive.
Nc1n[nH]c(N)c1N=Nc1cccc(F)c1 was read as IL1B secr inh -78*, HepG2 tox 0%, TGFb inhibitor -18%, ATXN2 expr inh 21% and ATXN viability inactive.
For O=C(CSc1ncnc2c1cnn2-c1ccccc1)Nc1ccc2c(c1)OCO2 the results were IL1B secr inh -5, HepG2 tox -10%, TGFb inhibitor 2%, ATXN2 expr inh -19% and ATXN viability inactive.
Screening CCOc1ccccc1OCCNC(C)Cc1ccc(OC)c(S(N)(=O)=O)c1 (stereo unspecified) returned ATXN2 expr inh -4%.
For CC(C)CC(=O)N1C/C=C\C[C@@H](c2ccc(Cl)cc2)N(Cc2ccc(Cl)cc2)C(=O)[C@@H]1Cc1ccccc1 the results were HepG2 tox -40% and TGFb inhibitor inconclusive.
`O=c1cc(NCCO)c2ccccc2o1` gave IL1B secr inh 0, HepG2 tox 9%, TGFb inhibitor 1%, ATXN2 expr inh 2% and ATXN viability inactive.
For Clc1cccc(-c2nnnn2Cc2cccnc2)c1Cl the results were ATXN2 expr inh -4%.
For CN(c1ccccc1)c1nc(N)c([N+](=O)[O-])c(NCc2ccccc2)n1 the results were IL1B secr inh -56*, HepG2 tox -24%, TGFb inhibitor inconclusive, ATXN2 expr inh -12% and ATXN viability inconclusive.
